# Assay results from PubChem BioAssay.
# Values joined by “and” are separate entries in the source; they are usually repeats but may differ in a detail not shown here. Identical values can stand only once. Active and inactive are the calls of the source. Unless noted, no rule for the calls is given here.
# Assays:
# [1] = kinase inhibitors against Plasmodium liver-stage infection, cell-based, known kinase inhibitor set, luminescence, hepatoma host viability (AID 624392); settings: Plasmodium liver stage in hepatoma cells, luciferase luminescence, concentration not given here; liver cell % of control: measured here: host liver cell viability; parasite % of control: stronger effect = lower value;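 also: infected cells incubated roughly two days before readout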
# [2] = modulators of glucocorticoid suppression of NF-kB, cell-based, luciferase, IL-1B stimulus, dexamethasone (AID 624486); settings: NF-kB luciferase reporter, IL-1B + dexamethasone, luminescence; percent of negative control (+Dex): actives lie on both sides, concentration not given here; z-score: measured here: IL-1B alone, no Dex;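 as to percent of negative control (+Dex): 100% = mean signal of vehicle control wells on the plate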
# [3] = target: Cellular tumor antigen p53 (Homo sapiens) (UniProt P04637); assay: kinase inhibitors altering GFP-p53 stability in HPV16-positive cells, imaging, known kinase inhibitor set, EGFP/DsRed ratio (AID 1053116); settings: stronger effect = higher value; EGFP object count: measured here: GFP-p53 positive objects count;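 also: cells exposed to compounds for 24 h at 37 °C before reading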
# Sequence of Cellular tumor antigen p53 (Homo sapiens) (P04637 whole entry, looked up): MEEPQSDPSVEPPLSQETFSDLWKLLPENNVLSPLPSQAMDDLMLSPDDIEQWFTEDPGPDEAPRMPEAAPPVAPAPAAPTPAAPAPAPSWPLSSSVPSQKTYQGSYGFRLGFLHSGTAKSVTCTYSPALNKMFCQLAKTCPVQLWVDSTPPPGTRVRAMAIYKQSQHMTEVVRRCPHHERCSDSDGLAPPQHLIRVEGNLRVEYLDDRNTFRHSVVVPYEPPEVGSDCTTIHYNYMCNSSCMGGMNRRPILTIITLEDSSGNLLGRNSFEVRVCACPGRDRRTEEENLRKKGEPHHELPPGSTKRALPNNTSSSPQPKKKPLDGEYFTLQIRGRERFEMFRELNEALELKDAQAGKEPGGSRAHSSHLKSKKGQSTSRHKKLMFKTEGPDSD
# [4] = IRF3 reporter activation in THP-1 macrophages, cell-based, PMA-stimulated THP-1, luminescence (AID 1053176); settings: PMA-differentiated THP-1, IRF3 reporter luminescence; stronger effect = higher value
# [5] = kinase inhibitors altering Pseudomonas killing of worms, whole organism (AID 651566);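 also: tested at 14 µM; sign flipped so higher z means a lower ratio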; settings: C. elegans killed by P. aeruginosa, survival ratio
# [6] = activators of macrophage pro-inflammatory response, cell-based, murine, luminescence (AID 652131); settings: murine macrophage pro-inflammatory reporter, stronger effect = higher value
# [7] = survival rescue of mitochondrial mutant cells in low glucose, primary screen, MELAS cybrids, Rieske KO mouse fibroblasts, CellTiter-Glo (AID 1508586;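 active = mean z-score across replicates of 1.96 or higher in either the MELAS or the Rieske mutant cell line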;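 also: z relative to plate mean and SD of compound and empty wells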)
# [8] = MELAS cybrid survival, CellTiter-Glo 48 h, stronger effect = higher value
# [9] = Rieske KO mouse fibroblast survival, CellTiter-Glo 72 h
Compound,liver cell % of control [1],parasite % of control [1],percent of negative control (+Dex) [2],z-score [2],EGFP object count [3],EGFP/DsRed ratio [3],fraction signal [4],z-score [5],z-score [6],"z-score [7, 8]","z-score [7, 9]"
CCc1c(C)nc2sc3c(N)ncnc3c2c1C,221%,5.86% (inactive),53.5% (active),-4.42,3.5,0.129 (inactive),-0.001 (inactive),–,–,–,–
Cn1cc(C2=C(Sc3ccccc3)C(=O)NC2=O)c2ccccc21,92.3%,50.7% (inactive),99.5% (inactive),0.02,2.5,0.0664 (inactive),0.008 (inactive),–,–,–,–
Cn1cc(C2=C(c3cccc4ccccc34)C(=O)NC2=O)c2ccccc21,108%,33.9% (inactive),95.5% (inactive),-1.1,14,0.386 (inactive),-0.007 (inactive),–,–,–,–
CNc1ncc2cc(Oc3ccc(F)cc3F)c(=O)n(C)c2n1,109%,65.3% (inactive),94.5% (inactive),1.49,2.5,0.0112 (inactive),-0.001 (inactive),–,–,–,–
Cn1c(=O)c(Oc2ccc(F)cc2F)cc2cnc(NC(CO)CO)nc21,113%,64.2% (inactive),108% (inactive),0.05,2.5,0.0637 (inactive),0.0035 (inactive),–,–,–,–
Cn1cc(C2=C(c3c[nH]c4ccccc34)C(=O)NC2=O)c2ccccc21,85.3%,60.7% (inactive),101% (inactive),-1.61,73,0.286 (inactive),0.0015 (inactive),–,–,–,–
Nc1c(C(=O)c2cccc(C#CCN3CCCCC3)c2)cnn1-c1ccc(F)cc1,91.6%,50.5% (inactive),101% (inactive),0.935,1.5,0.0667 (inactive),0.0075 (inactive),–,–,–,–
COc1cc[nH]c1C=C1C(=O)Nc2ccc(F)c(C#CC3(O)CCNCC3)c21,70.4%,10.7% (inactive),108% (inactive),-2.18,467,3.03 (inactive),-0.005 (inactive),–,–,–,–
Cn1cc(C2=C(Nc3ccccc3)C(=O)NC2=O)c2ccccc21,106%,67.5% (inactive),106% (inactive),0.495,7,0.118 (inactive),-0.007 (inactive),–,–,–,–
COc1ccc(OC)c(C2=C(c3cn(C)c4ccccc34)C(=O)NC2=O)c1,105%,22.1% (inactive),99% (inactive),-0.03,15,0.328 (inactive),-0.003 (inactive),–,–,–,–
Cc1nc2sc3c(N)ncnc3c2c(C)c1C,140%,42% (inactive),77.5% (inactive),-1.64,5,0.308 (inactive),-0.003 (inactive),–,–,–,–
Cn1cc(C2=C(c3cn(C)c4ccccc34)C(=O)NC2=O)c2ccccc21,115%,66.6% (inactive),110% (inactive),-0.485,25.5,0.17 (inactive),-0.001 (inactive),–,–,–,–
Cn1cc(C2=C(c3cccnc3)C(=O)NC2=O)c2ccccc21,312%,2% (active),110% (inactive),-1.34,8.5,0.135 (inactive),-0.005 (inactive),–,–,–,–
Cn1cc(C2=C(c3cn(CCCCN)c4ccccc34)C(=O)NC2=O)c2ccccc21,117%,65.7% (inactive),98.5% (inactive),0.945,3.5,0.117 (inactive),0.01 (inactive),–,–,–,–
O=C1NC(=NC(CO)Cc2ccccc2)SC1=Cc1ccc2ncccc2c1 (centres undefined),107% and 106%,258% (inactive) and 60% (inactive),91.5% (inactive) and 102% (inactive),-0.515 and 0.03,6.5 and 4,0.117 (inactive) and 0.195 (inactive),-0.0075 (inactive) and -0.0115 (inactive),–,–,–,–
Cc1cc(C)c2c(n1)sc1c(N)ncnc12,173%,24.3% (inactive),68.5% (active),-2.76,2.5,0.0145 (inactive),0.0035 (inactive),–,–,–,–
Cn1cc(C2=C(c3cn(CCCCO)c4ccccc34)C(=O)NC2=O)c2ccccc21,84%,14.3% (inactive),108% (inactive),-1.57,32.5,0.668 (inactive),-0.005 (inactive),–,–,–,–
COCC(N=C1NC(=O)C(=Cc2ccc3ncccc3c2)S1)c1ccccc1 (centres undefined),98.8%,49.5% (inactive),98% (inactive),0.145,6.5,0.249 (inactive),-0.005 (inactive),–,–,–,–
NC1=NC(=O)C(=Cc2ccc3ncccc3c2)S1,101%,50.6% (inactive),100% (inactive),0.495,4,0.204 (inactive),-0.007 (inactive),–,–,–,–
CC(C)Nc1ncc2cc(Oc3ccc(F)cc3F)c(=O)n(C)c2n1,99.2%,50.9% (inactive),95.5% (inactive),-0.005,1,0.00675 (inactive),-0.0005 (inactive),–,–,–,–

Compound,liver cell % of control [1],parasite % of control [1],percent of negative control (+Dex) [2],z-score [2],EGFP object count [3],EGFP/DsRed ratio [3],fraction signal [4],z-score [5],z-score [6],"z-score [7, 8]","z-score [7, 9]"
CNCC#Cc1c(F)ccc2c1C(=Cc1[nH]ccc1OC)C(=O)N2,149%,6.77% (inactive),162% (active),1.97,39,0.619 (inactive),-0.0115 (inactive),–,–,–,–
Cn1c(-c2ccncc2)c(-c2ccc(F)cc2)c2ncccc21,100%,44.7% (inactive),104% (inactive),1.04,3,0.0799 (inactive),-0.0005 (inactive),–,–,–,–
Cc1ccccc1C1=C(c2cn(C)c3ccccc23)C(=O)NC1=O,136%,37% (inactive),96% (inactive),-1.4,22,0.4 (inactive),0.0035 (inactive),–,–,–,–
O=C1NC(=O)C(c2c[nH]c3ccccc23)C1c1c[nH]c2ccccc12 (centres undefined),102%,41.2% (inactive),100% (inactive),0.125,2.5,0.0298 (inactive),-0.0005 (inactive),–,–,–,–
CC(=O)NC(Cc1ccc(OP(=O)(O)O)cc1)C(=O)NC1CCC(=O)N2CCCC(C(=O)Nc3cccc4ccccc34)N2C1=O (centres undefined),103%,47% (inactive),104% (inactive),0.475,6.5,0.135 (inactive),-0.007 (inactive),–,–,–,–
COc1ccc(C2=C(c3cn(C)c4ccccc34)C(=O)NC2=O)cc1OC,215%,12.7% (inactive),100% (inactive),-0.425,13,0.28 (inactive),-0.003 (inactive),–,–,–,–
COc1cccc(C2=C(c3cn(C)c4ccc(Cl)cc34)C(=O)NC2=O)c1,197%,11.6% (inactive),139% (inactive),0.245,13.5,0.277 (inactive),-0.0075 (inactive),–,–,–,–
Fc1ccc(-c2c(-c3ccncc3)[nH]c3cccnc23)cc1,141%,1.58% (active),95% (inactive),0.075,6,0.15 (inactive),-0.0095 (inactive),–,–,–,–
Nc1c(C(=O)c2cccc(-c3cccnc3)c2)cnn1-c1ccc(F)cc1F,175%,28.3% (inactive),110% (inactive),0.74,4.5,0.0328 (inactive),0.0015 (inactive),–,–,–,–
Cc1[nH]nc2c1N=C(c1ccccc1F)c1cc(C(N)=O)ccc1N2,91.5%,76.9% (inactive),110% (inactive),0.59,54.5,0.555 (active),-0.005 (inactive),–,–,–,–
CC(=O)NC(Cc1ccc(OP(=O)(O)O)cc1)C(=O)NC1CCC(=O)N2CCCC(C(=O)NCc3ccc(O)cc3)N2C1=O (centres undefined),107%,44.4% (inactive),94.5% (inactive),0.215,6,0.202 (inactive),-0.007 (inactive),–,–,–,–
CC(C)(O)CCc1cccc(C(=O)c2cnn(-c3ccc(F)cc3)c2N)c1,105%,56.9% (inactive),110% (inactive),0.16,1.5,0.0442 (inactive),0.0185 (inactive),–,–,–,–
Cn1cc(C2=C(c3ccc4ccccc4c3)C(=O)NC2=O)c2ccccc21,105%,53.6% (inactive),94% (inactive),-0.025,3,0.0576 (inactive),-0.001 (inactive),–,–,–,–
CC(=O)N1CCC(Nc2ncc3cc(Oc4ccc(F)cc4F)c(=O)n(C)c3n2)CC1,113%,81.4% (inactive),102% (inactive),0.13,2,0.0142 (inactive),-0.005 (inactive),–,–,–,–
Cc1ccccc1-n1ncc(C(=O)c2ccccc2)c1N,104%,52.3% (inactive),120% (inactive),1.31,5,0.225 (inactive),-0.0005 (inactive),–,–,–,–
COc1cccc(C2=C(c3cn(C)c4cc(C)ccc34)C(=O)NC2=O)c1,112%,29% (inactive),98.5% (inactive),-1.5,24,0.336 (inactive),-0.005 (inactive),–,–,–,–
CC(Cn1ncnn1)Nc1ncc2cc(Oc3ccc(F)cc3F)c(=O)n(C)c2n1 (centres undefined),111%,71.1% (inactive),101% (inactive),0.455,1.5,0.0437 (inactive),-0.003 (inactive),–,–,–,–
O=C1NC(=O)C(c2ccccc2)=C1Nc1ccccc1,106%,119% (inactive),99.5% (inactive),0.395,–,–,-0.014 (inactive),0.425 (inactive),-0.099 (inactive),-0.614 (inactive),-0.425
CC(C)(O)Cn1c(=O)c(Oc2ccc(F)cc2F)cc2cnc(NC3CCOCC3)nc21,105%,58.9% (inactive),86% (inactive),-0.37,4,0.0773 (inactive),-0.0135 (inactive),–,–,–,–
Fc1ccc(-c2ncn(C3CCNCC3)c2-c2ccnc(Oc3cccc(C(F)(F)F)c3)n2)cc1,97%,156% (inactive),97% (inactive),0.355,–,–,0.0045 (inactive),0.19 (inactive),-0.64 (inactive),-0.429 (inactive),-0.412
